For 26 compounds, outcome and AC50 results are on record in PubChem BioAssay (EPA / NIEHS).

Records with an inconclusive call do not appear. Calls of active or inactive are those of the source. Rule for the calls: active = hit-call score of the fitted dose curve at least 0.9, where 1 is the maximum; inconclusive = response in the unintended direction; inactive = score below 0.9.

What is called AC50 is the concentration at which the activity in the assay is half-maximal.

Chain of human Ephrin type-A Receptor 2 (EphA2), EPHA2 (gene 1969) (P29317 whole entry, looked up): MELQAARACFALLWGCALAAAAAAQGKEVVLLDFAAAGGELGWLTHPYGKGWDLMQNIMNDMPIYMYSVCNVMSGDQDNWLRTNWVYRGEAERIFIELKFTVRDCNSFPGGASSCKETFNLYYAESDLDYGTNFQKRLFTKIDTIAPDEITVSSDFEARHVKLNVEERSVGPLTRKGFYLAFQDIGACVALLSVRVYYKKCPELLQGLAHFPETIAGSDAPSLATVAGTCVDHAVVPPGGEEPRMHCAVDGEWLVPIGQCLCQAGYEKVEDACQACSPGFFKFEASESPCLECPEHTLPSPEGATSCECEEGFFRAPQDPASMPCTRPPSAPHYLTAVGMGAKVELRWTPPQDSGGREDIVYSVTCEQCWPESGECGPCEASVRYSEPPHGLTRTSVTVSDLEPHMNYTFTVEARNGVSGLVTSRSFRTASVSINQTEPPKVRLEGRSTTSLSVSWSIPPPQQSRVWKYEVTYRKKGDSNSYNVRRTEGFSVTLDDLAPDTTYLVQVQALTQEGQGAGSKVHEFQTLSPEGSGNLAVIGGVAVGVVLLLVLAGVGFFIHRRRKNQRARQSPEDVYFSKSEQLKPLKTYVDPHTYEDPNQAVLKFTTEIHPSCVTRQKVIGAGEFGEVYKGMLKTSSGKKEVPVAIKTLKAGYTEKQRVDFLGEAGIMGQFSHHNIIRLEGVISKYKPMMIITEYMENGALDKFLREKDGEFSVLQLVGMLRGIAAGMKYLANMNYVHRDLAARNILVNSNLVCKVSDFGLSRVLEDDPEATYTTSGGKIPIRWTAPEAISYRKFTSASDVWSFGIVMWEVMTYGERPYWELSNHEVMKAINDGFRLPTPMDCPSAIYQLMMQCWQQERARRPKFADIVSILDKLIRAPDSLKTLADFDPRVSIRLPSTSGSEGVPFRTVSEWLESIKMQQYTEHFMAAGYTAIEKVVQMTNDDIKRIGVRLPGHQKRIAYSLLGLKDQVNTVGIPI

This experiment has as its target human Ephrin type-A Receptor 2 (EphA2), EPHA2 (gene 1969) (UniProt P29317). Briefly: NVS_ENZ_hEphA2: NovaScreen (NVS) Enzymatic Assay for human Ephrin type-A Receptor 2 (EphA2) (AID 2283155). Here is the method:
NVS_ENZ_hEphA2 is a biochemical, single-readout assay that uses extracted gene-proteins in a cell-free assay. Measurements were taken 1 hour after chemical dosing in a 384-well plate.NVS_ENZ_hEphA2 is one of one assay component(s) measured or calculated from the NVS_ENZ_hEphA2 assay. It is designed to make measurements of enzyme activity, a form of enzyme reporter, as detected with fluorescence intensity signals by Fluorescence and electrophoretic mobility shift technology.Data from the assay component NVS_ENZ_hEphA2 was analyzed into 1 assay endpoint. This assay endpoint, NVS_ENZ_hEphA2, was analyzed in the positive analysis fitting direction relative to DMSO as the negative control and baseline of activity. Using a type of enzyme reporter, loss-of-signal activity can be used to understand changes in the enzymatic activity as they relate to the gene EPHA2. Furthermore, this assay endpoint can be referred to as a primary readout, because this assay has produced multiple assay endpoints where this one serves a enzymatic activity function. To generalize the intended target to other relatable targets, this assay endpoint is annotated to the kinase intended target family, where the subfamily is receptor tyrosine kinase.
Binding assays used specific radioligands (tritiated, iodinated) with non-radioactive competitive displacement ligands in agonist or antagonist protocols (as indicated) and various reference compounds and inhibitors to titrate specific binding to receptors and transporters. Most enzyme assays (CYPs, kinases, phosphatases, proteases, HDACs) used recombinant protein and specific substrates (fluorescence mostly, some colorimetric and radioactive) and inhibitors, followed by a biochemical separation of substrate and product. All assays for the biochemical HTS were initially run in duplicate at a single concentration (10 uM for CYP450 assays and 25 uM for all others). Assay-chemical combinations meeting a pre-defined threshold (e.g., 30% inhibition and other criteria defined below) were then run in singleton concentration-response format with maximum concentration of 20 uM for CYPs and 50 uM for all others. Each assay was run with positive and negative controls, and concurrent controls on every plate. The follow-up (secondary) screen tested active chemical-pairs in concentration series, as well as a few additional assays not tested in the primary screen, some selected negative inactives, and several cases re-run in the concentration series for confirmatory purposes.
As to `O=C(NO)C1(NS(=O)(=O)c2ccc(Oc3ccc(F)cc3)cc2)CCOCC1`, the compound was classed as inactive. On the same count and under the same terms, under `CCOC(=O)NCCOc1ccc(Oc2ccccc2)cc1` stands “inactive”; under `N#CCCCCC#N`, “inactive”; under `CC(C)(c1ccc(O)cc1)c1ccc(O)cc1`, “inactive”. Take `CN(C)C(=O)NC1(c2ccccc2)CCN(CCC[C@]2(c3ccc(Cl)c(Cl)c3)CCCN(C(=O)c3ccccc3)C2)CC1`: the compound was called inactive. With `c1ccc2[nH]c(-c3cscn3)nc2c1`, the outcome was inactive.

Consider `O=C(O)Cc1cc(I)c(Oc2cc(I)c(O)c(I)c2)c(I)c1`, for which the call was inactive. On the same count and under the same terms, under `Cc1ccc(C(C)(C)C)c(O)c1` stands “inactive”. On the same count and under the same terms, under `O=Cc1ccccc1C=O` stands “inactive”; under `CC[C@H](C)C(=O)O[C@H]1C[C@H](O)C=C2C=C[C@H](C)[C@H](CC[C@@H](O)C[C@@H](O)CC(=O)O)[C@H]21`, “inactive”; under `N#C[C@@H]1CC(F)(F)CN1C(=O)CNC1CC2CCC(C1)N2c1ncccn1` (stereo partly specified), “inactive”.

`CNS(=O)(=O)c1cc(C(=O)N2CCC(CCN3C4CCC3CC(n3c(C)nc5ccccc53)C4)(c3cccc(F)c3)CC2)c(Cl)cc1F` (stereo unspecified): the compound was classed as inactive. Same read-out and setting: as for `O=C(Nc1ccc(Cl)cc1)Nc1ccc(Cl)c(Cl)c1`, the entry is “inactive”. Regarding `CCCOc1sc(C(=O)N2CCC(c3cc(CN)ccc3F)CC2)c(C)c1Br`, the call was inactive. On the same count and under the same terms, as for `Cc1nc(-c2ccccn2)ncc1C(=O)Nn1cc(C)c2cc(F)ccc21`, the entry is “inactive”. For `Clc1nc(Cl)c(Cl)c(Cl)c1Cl`, the result was inactive. `Cc1ccc(N)cc1O`: the AC50 was 18.1 µM (active). Same read-out and setting: as for `CCCCCCCCCCCCCC[P+](CCCC)(CCCC)CCCC`, the figure is 9.76 µM (active). In the case of `CCN(CC)C(=S)SSC(=S)N(CC)CC`, the compound was called inactive. As for `CC(=O)c1ccccc1`, the compound was called inactive. Turning to `CC(C)c1cccc(C(C)C)c1`, the compound was called inactive. For `O=C(O)c1cccc(Oc2ccccc2)c1`, the result was inactive. On the same count and under the same terms, under `Cc1ccc(Cl)cc1` stands “inactive”; under `Cc1ncc(CO)c(CO)c1O`, “inactive”; under `CCCCc1oc2ccccc2c1C(=O)c1cc(I)c(OCCN(CC)CC)c(I)c1`, “inactive”. Same read-out and setting: as for `CC1=C(/C=C/C(C)=C/C=C/C(C)=C/CO)C(C)(C)CCC1`, the entry is “inactive”.
